The list is not random: actives were taken first. Their share in the collection is about 8.2%.
ELG1 DNA repair – qHTS screen for small molecules that inhibit ELG1-dependent DNA repair in human embryonic kidney (HEK293T) cells expressing luciferase-tagged ELG1; HEK293T ELG1-luciferase reporter, luminescence, 16 h; DNA damage induced by 5-fluorouridine; Potency, µM (titrated, usually from 46.1 µM), without a hit: at the top dose activity change, negative = inhibition, most hits filed as inhibitors; 2.3% of 330,000 active; AID 504467, 2011; also: % is scaled to controls: 0 for no effect and ±100 for the full control effect; nearly all actives have a fitted effect of over 55% in size
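HEK293T cells expressing luciferase-tagged ELG1 (2,000/well) received 5-Fluorouridine plus compound or DMSO for 16 hr at 37 °C. Luciferase was read by ONE-Glo luminescence after 30 min at room temperature.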
SW480 rerep – A quantitative high throughput screen for small molecules that induce DNA re-replication in SW480 colon adenocarcinoma cells; AID 624297, 2012; 1.8% of 340,000 active; Potency, µM (titrated, usually from 46.1 µM), for the others: at the top dose re-replication activation, actives largely listed as activators; SW480 DNA re-replication, Hoechst DNA content imaging, 48 h; also: % of control where 0% means no effect; nearly all actives have a fitted effect of over 55% in size
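First, 250 cells per well were seeded. Next, compound or vehicle (23 nL) was pinned in, plates sat 48 hr at 37 C. Finally Hoechst was added for 40 min before fluorescence scanning.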
MCF10A rerep – A quantitative high throughput screen for small molecules that induce DNA re-replication in MCF 10a normal breast cells. AID 624296, 2012. Potency, µM (doses to about 46.1 µM), for inactives: top-dose activity, positive = re-replication, usual class: activators. MCF 10A DNA re-replication, Hoechst nuclear intensity, 48 h. 2.9% of 350,000 active; also: % of control where 0% means no effect; nearly all actives have a fitted effect of over 50% in size
KB-3-1 tox – qHTS assay for MDR1-selective chemotherapeutics: Primary screen using the parental adenocarcinoma cell KB-3-1; KB-3-1 viability, CellTiter-Glo ATP luminescence, 72 h; Potency, µM (series often up to 46.1 µM), hits mostly cytotoxic; 1.4% of 400,000 active; AID 1347075, 2019; also: % is scaled to controls: 0 for no effect and ±100 for the full control effect; nearly all actives have a fitted effect of over 60% in size
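72 h, 37 °C compound treatment of KB-3-1 parental cells; CellTiter-Glo added, 10 min, luminescence read. Data corrected against DMSO-only plates and normalized before curve fitting.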
KB-V1 cytotox – qHTS assay for MDR1-selective chemotherapeutics: Primary screen using the drug-selected MDR subline cells KB-V1. 3.4% of 400,000 active. Potency, µM (highest dose often 46.1 µM), actives largely listed as cytotoxic. KB-V1 MDR cells viability, CellTiter-Glo, 72 h. AID 1347076, 2019; also: % is scaled to controls: 0 for no effect and ±100 for the full control effect; nearly all actives have a fitted effect of over 60% in size
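Luminescent ATP read-out (CellTiter-Glo, 10 min) measures survival of drug-selected KB-V1 MDR cells after 72 h, 37 degrees C compound exposure. Medium: phenol-red-free DMEM, 10% FBS. Values from fitted concentration-response curves.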
* marks the source's active call; other numbers are inactive results; [ ] = another dose, or the depositor's remark. Calls follow the shape of the dose curve; as a rule, active = well fitted curve in the direction sought with a large enough effect; inconclusive = small, poorly fitted or top-dose-only effect, or another doubt; inactive = no such curve, though single readings can be large; an effect the other way counts as inactive or inconclusive. Potency is read from the fitted curve at half-maximal effect.

Results for NC(N)=N/N=C/c1ccc(OCc2ccccc2)c(OCc2ccccc2)c1 ?
ELG1 DNA repair: inconclusive; SW480 rerep: 21.2%; MCF10A rerep: 11.6µM*; KB-3-1 tox: inconclusive; KB-V1 cytotox: inactive

What do the screens show for `COC(=O)c1[nH]c2ccccc2c1NC(=O)CN1CCN(C/C=C/c2ccccc2)CC1`?
ELG1 DNA repair: 8.2µM*; SW480 rerep: 15.8%; MCF10A rerep: 9.2%; KB-3-1 tox: inactive; KB-V1 cytotox: inconclusive

Results for CC(C)c1ccc(N=C(N)N=C(N)N)cc1 ?
ELG1 DNA repair: 20.6µM*; SW480 rerep: 0.3%; MCF10A rerep: -5.8%; KB-3-1 tox: inactive; KB-V1 cytotox: inactive

Results for CCCCOCCCNC(=O)C[C@@H]1C[C@@]2(C(=O)OCC)CCC=C2N(CCC2=CCCCC2)C1=O ?
KB-3-1 tox: inactive; KB-V1 cytotox: inconclusive

Results for Fc1ccc(CNc2nc(-c3cccnc3)nc3ccccc23)cc1 ?
ELG1 DNA repair: inconclusive; SW480 rerep: inconclusive; MCF10A rerep: 74.2%; KB-3-1 tox: inactive; KB-V1 cytotox: inactive

Results for CC(C)(C)OC(=O)N1CCC(c2c(C(=O)NCCc3ccccc3)cnn2-c2ccc(F)cc2)CC1 ?
KB-3-1 tox: inconclusive; KB-V1 cytotox: inactive

Results for COc1ccc(C(O)c2nc3ccccc3n2C)cc1OC (centres undefined) ?
ELG1 DNA repair: 9.2µM*; SW480 rerep: -9.8%; MCF10A rerep: 29.8%; KB-3-1 tox: inactive; KB-V1 cytotox: inactive

What do the screens show for `CCN=C(Nc1ccc2c(c1)OCO2)SC1CC(=O)N(c2ccc(OC)cc2)C1=O` (centres undefined)?
ELG1 DNA repair: 16.4µM*; SW480 rerep: 9.7%; MCF10A rerep: 20.1%; KB-3-1 tox: inactive; KB-V1 cytotox: inconclusive

Results for CC(C)Cn1c(N)c(C(=O)CSc2ccc3c(c2)OCCO3)c(=O)n(C)c1=O ?
ELG1 DNA repair: 7.31µM*; SW480 rerep: 3.2%; MCF10A rerep: 21.6%; KB-3-1 tox: inconclusive; KB-V1 cytotox: inconclusive

What do the screens show for `FC(F)(F)c1cccc(N2CCN(C(=S)NCC3CCCO3)CC2)c1` (centres undefined)?
ELG1 DNA repair: 20.6µM*; SW480 rerep: -3.8%; MCF10A rerep: inconclusive; KB-3-1 tox: inconclusive; KB-V1 cytotox: inactive

How did COc1ccc(NC(=O)c2ccc3ccccc3c2OC)cc1 do in these assays?
SW480 rerep: inconclusive; MCF10A rerep: inconclusive; KB-3-1 tox: inactive; KB-V1 cytotox: inconclusive

How did CC(=O)c1ccc(NC(=O)c2ccc(-c3ccc(Cl)cc3)o2)cc1 do in these assays?
KB-3-1 tox: inconclusive; KB-V1 cytotox: inactive

What do the screens show for `Cc1cc(Br)c2[nH]cc(CCNC(=O)c3ccco3)c2c1`?
ELG1 DNA repair: -26.1%; SW480 rerep: -8.5%; MCF10A rerep: -3.3%; KB-3-1 tox: inactive; KB-V1 cytotox: inactive

Results for CCN(CC)C(=O)c1ccc(COc2ccc(Cl)c(C)c2)o1 ?
ELG1 DNA repair: inconclusive; SW480 rerep: 6.3%[1.84 µM]; MCF10A rerep: 1.2%; KB-3-1 tox: inconclusive; KB-V1 cytotox: inconclusive

What do the screens show for `CC(=O)Nc1cc(N=Cc2ccc(O)cc2O)c(Cl)cc1Cl`?
ELG1 DNA repair: -0.8%; SW480 rerep: inconclusive; MCF10A rerep: 20.6µM*; KB-3-1 tox: inactive; KB-V1 cytotox: inactive

Results for O=C(/C=C/c1cccs1)c1ccc(N2CCOCC2)cc1 ?
ELG1 DNA repair: inconclusive; SW480 rerep: 4.0%; MCF10A rerep: inconclusive; KB-3-1 tox: inactive; KB-V1 cytotox: inactive

Results for COCCCNC(=O)c1cccc(C(=O)NCCCOC)c1 ?
ELG1 DNA repair: 5.2%; SW480 rerep: 3.8%; MCF10A rerep: 1.2%; KB-3-1 tox: inactive; KB-V1 cytotox: inactive

Results for O=C(c1ccc(S(=O)(=O)N2CCOCC2)cc1)N1CCN(c2ccc(F)cc2)CC1 ?
ELG1 DNA repair: -9.5%; SW480 rerep: -3.8%; MCF10A rerep: 0.1%; KB-3-1 tox: inactive; KB-V1 cytotox: inactive

What do the screens show for `CC1CCCN(CCCNC(=O)c2cc3c(s2)-c2ccccc2OC3)C1` (centres undefined)?
ELG1 DNA repair: inconclusive; SW480 rerep: inconclusive; MCF10A rerep: inconclusive; KB-3-1 tox: inconclusive; KB-V1 cytotox: inactive

What do the screens show for `CCOC(=O)c1c(C2CC2)csc1NC(=O)COC(=O)c1cc(OC)c(OC)cc1[N+](=O)[O-]`?
ELG1 DNA repair: 13µM*; SW480 rerep: -71.3%; MCF10A rerep: 0.9%; KB-3-1 tox: inactive; KB-V1 cytotox: inactive

What do the screens show for `CCOc1ccc(C(=O)OCC(=O)Nc2cccnc2Cl)cc1OCC`?
ELG1 DNA repair: inconclusive; SW480 rerep: -7.4%; MCF10A rerep: -1.7%; KB-3-1 tox: inactive; KB-V1 cytotox: 18.4µM*

Results for CCn1c(CN2CCOCC2)nc2cc(NC(=O)c3ccc([N+](=O)[O-])cc3)ccc21 ?
KB-3-1 tox: 16.4µM*; KB-V1 cytotox: inconclusive

How did O=C(CCCN1C(=O)/C(=C/c2ccccc2)SC1=S)NCCCn1ccnc1 do in these assays?
ELG1 DNA repair: 0.2%; SW480 rerep: -4.1%; MCF10A rerep: inconclusive; KB-3-1 tox: inconclusive; KB-V1 cytotox: inactive

How did Cc1cccc(NC(=O)CSCC(=O)N2CCN(C(=O)c3ccco3)CC2)c1 do in these assays?
ELG1 DNA repair: 1.5%; SW480 rerep: -1.2%; MCF10A rerep: 3.5%; KB-3-1 tox: inactive; KB-V1 cytotox: inactive

What do the screens show for `OC(Cc1cccnc1)(c1ccccc1)c1ccccc1`?
SW480 rerep: 1.1%; MCF10A rerep: -0.5%; KB-3-1 tox: inconclusive; KB-V1 cytotox: 18.4µM*

How did COC(=O)C1=C(C)N(Cc2cccnc2)C(=O)/C1=C\c1cccs1 do in these assays?
ELG1 DNA repair: -10.5%

Results for O=C(CSc1ncnc2c1oc1ccccc12)NCC1CCCO1 (centres undefined) ?
SW480 rerep: -9.7%; MCF10A rerep: -3.0%; KB-3-1 tox: inactive; KB-V1 cytotox: inactive

Screening results: PubChem BioAssay, National Center for Advancing Translational Sciences (NCATS)
